The values below come from PubChem BioAssay (EPA / NIEHS).

Structures are written as SMILES. Calls of active or inactive are those of the source. Rule for the calls: active = hit-call score of the fitted dose curve at least 0.9, where 1 is the maximum; inactive = score below 0.9.

Holding throughout (details): primary human lung fibroblasts
Read-out in experiment [1]: Collagen IV, COL4A1 (gene 1282)
Put plainly: BSK_MyoF_CollagenIV: BioMAP Diversity Plus: MyoF Assay for Collagen IV Biomarker Activity (AID 2284247). A digest of the protocol: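 Primary human lung fibroblasts were exposed to test chemicals and sampled 24 h after dosing. Collagen IV levels were measured by ELISA and fitted in the positive direction against DMSO as negative control and baseline.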

Read-out in experiment [2]: Plasminogen activator inhibitor-1 (PAI1), SERPINE1 (gene 5054)
As to the kind of experiment: BSK_MyoF_PAI1: BioMAP Diversity Plus: MyoF Assay for Plasminogen activator inhibitor-1 (PAI1) Biomarker Activity (AID 2284256).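 For outcome: PAI-1 protein level measured by ELISA in fibroblast cultures; PAI-1 read 24 h after compound addition.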 A digest of the protocol: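 Human lung fibroblasts (MyoF system) were exposed to test chemicals for 24 h, then PAI-1 was quantified by ELISA. Activity was fitted in the positive (signal-gain) direction relative to DMSO vehicle as baseline.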

Read-out in experiment [3]: Interleukin-8 (IL8), CXCL8 (gene 3576)
As to the kind of experiment: BSK_MyoF_IL8: BioMAP Diversity Plus: MyoF Assay for Interleukin-8 (IL8) Biomarker Activity (AID 2284261). Put shortly: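 IL-8 quantified by ELISA after 24 h compound exposure of primary human lung fibroblasts. SRB staining of parallel cultures flagged cytotoxicity; DMSO served as baseline.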

Read-out in experiment [4]: Matrix Metallopeptidase 1 (MMP1), MMP1 (gene 4312)
As to the kind of experiment: BSK_MyoF_MMP1: BioMAP Diversity Plus: MyoF Assay for Matrix Metallopeptidase 1 (MMP1) Biomarker Activity (AID 2284268). A digest of the protocol: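 Human lung fibroblasts (MyoF system) exposed to chemical for 24 h in 96-well format; MMP1 biomarker quantified by ELISA, with activity fitted in the positive direction relative to DMSO baseline.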

Read-out in experiment [5]: TIMP metallopeptidase inhibitor 1 (TIMP1), TIMP1 (gene 7076)
Put plainly: BSK_MyoF_TIMP1: BioMAP Diversity Plus: MyoF Assay for TIMP metallopeptidase inhibitor 1 (TIMP1) Biomarker Activity (AID 2284269). Put shortly: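 ELISA quantified TIMP-1 levels after 24 h dosing of primary human lung fibroblasts, with DMSO as baseline. Parallel SRB total protein staining (0.1% SRB after TCA fixation, 560 nm) flagged overt cytotoxicity.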

For `O=C(O)c1cn(C2CC2)c2cc(N3CCNCC3)c(F)cc2c1=O`, the outcome in experiment [1], in experiment [2], in experiment [3], in experiment [4] and in experiment [5] was inactive.

`CCCCCCCCCCCCCCCCCC(=O)OCC(CC)CCCC` (stereo not given): the result in experiment [1], in experiment [2], in experiment [3], in experiment [4] and in experiment [5] was inactive.

`Cc1ccc(Nc2ccc(O)c3c2C(=O)c2ccccc2C3=O)cc1`: the outcome in experiment [1], in experiment [2], in experiment [3], in experiment [4] and in experiment [5] was inactive.

On to `CCCCC(CC)COC(=O)/C=C\C(=O)OCC(CC)CCCC` (stereo not given), for which the outcome in experiment [1], in experiment [2], in experiment [3], in experiment [4] and in experiment [5] was inactive.

`CC(=O)O[C@]1(C(C)=O)CC[C@H]2[C@@H]3C[C@H](C)C4=CC(=O)CC[C@]4(C)[C@H]3CC[C@@]21C`: the outcome in experiment [1], in experiment [2], in experiment [3], in experiment [4] and in experiment [5] was inactive.

In the case of `CCc1c(C)cc(N)c(CC)c1N`, the result in experiment [1], in experiment [2], in experiment [3], in experiment [4] and in experiment [5] was inactive.

Consider `O=[N+]([O-])c1cc(C(F)(F)F)ccc1Cl`, for which the result in experiment [1], in experiment [3], in experiment [4] and in experiment [5] was inactive. Moreover, the AC50 (usually the midpoint of the concentration-response curve, whichever way the signal moves) in experiment [2] is 0.11 µM (active).

On to `COC(=O)c1ccc(C)cc1`, for which the outcome in experiment [1], in experiment [2], in experiment [3], in experiment [4] and in experiment [5] was inactive.

For `O=C=NC1CCC(CC2CCC(N=C=O)CC2)CC1` (stereo not given), the result in experiment [1], in experiment [2], in experiment [3], in experiment [4] and in experiment [5] was inactive.

Regarding `CC(C)(COC(=O)c1ccccc1)COC(=O)c1ccccc1`, the outcome in experiment [1], in experiment [2], in experiment [3], in experiment [4] and in experiment [5] was inactive.

Take `O=C1CCCCCCCCCCCCCCO1`: the outcome in experiment [1], in experiment [2], in experiment [3] and in experiment [5] was inactive. Further, the AC50 in experiment [4] was 20 µM (active).

For the compound `CNC[C@H](O)c1cccc(O)c1`, the outcome in experiment [1], in experiment [2], in experiment [3], in experiment [4] and in experiment [5] was inactive.

Turning to `Nc1cc([N+](=O)[O-])ccc1Cl`, the result in experiment [1], in experiment [2], in experiment [3], in experiment [4] and in experiment [5] was inactive.

In the case of `Cc1ccc(O)c(C(C)(C)C)c1`, the result in experiment [1], in experiment [3] and in experiment [4] was inactive. The results for the AC50 in experiment [2] and in experiment [5] were 31.6 µM (active) and 33.7 µM (active), respectively.

For `CC1COc2ccccc2N1C(=O)C(Cl)Cl` (stereo not given), the AC50 in experiment [1] was 2.33 µM (active); in experiment [2], 5.3 µM (active); in experiment [3] it was 16.1 µM (active); in experiment [4], 9.41 µM (active); in experiment [5] it was 4.69 µM (active).

In the case of `Cc1ccc2n[nH]nc2c1`, the outcome in experiment [1], in experiment [2], in experiment [3], in experiment [4] and in experiment [5] was inactive.

In the case of `CCCCC(CC)COCCC#N` (stereo not given), the outcome in experiment [1], in experiment [2], in experiment [3], in experiment [4] and in experiment [5] was inactive.

Turning to `CCn1c2ccccc2c2cc(N)ccc21`, the result in experiment [1], in experiment [2], in experiment [3], in experiment [4] and in experiment [5] was inactive.

Consider `CCCCCCCCCC=O`, for which the AC50 was 7.8 µM (active) in experiment [1] and 0.016 µM (active) in experiment [2]. Further, the result in experiment [3], in experiment [4] and in experiment [5] was inactive.

Consider `CCCCC/C=C/C=C/C=O`, for which the figures for the AC50 in experiment [1], in experiment [2] and in experiment [5] were 10.5 µM (active), 29.4 µM (active) and 34.2 µM (active), respectively. Moreover, the result in experiment [3] and in experiment [4] was inactive.

On to `O=P(c1ccccc1)(c1ccccc1)c1ccccc1`, for which the outcome in experiment [1], in experiment [2], in experiment [3], in experiment [4] and in experiment [5] was inactive.

On to `C#C[C@]1(O)CC[C@H]2[C@@H]3CCC4=Cc5oncc5C[C@]4(C)[C@H]3CC[C@@]21C`, for which the outcome in experiment [1], in experiment [3] and in experiment [4] was inactive. Also, the AC50 in experiment [2] was 3.97 µM (active); in experiment [5], 35.8 µM (active).

On to `O=C1OC2(c3cc(Br)c(O)c(Br)c3Oc3c2cc(Br)c(O)c3Br)c2c(Cl)c(Cl)c(Cl)c(Cl)c21`, for which the half-maximal activity concentration (AC50) was 2.72 µM (active) in experiment [1], 4.56 µM (active) in experiment [2], 20 µM (active) in experiment [3] and 8.64 µM (active) in experiment [5]. Further, the result in experiment [4] was inactive.

`CC1CCC(C(C)CS)CC1S` (stereo not given): the AC50 is 11.8 µM (active) in experiment [1], 8.22 µM (active) in experiment [2], 11.1 µM (active) in experiment [3] and 11.1 µM (active) in experiment [5]. Moreover, the outcome in experiment [4] was inactive.

As for `CCCCCCCCC=O`, the result in experiment [1], in experiment [2], in experiment [3], in experiment [4] and in experiment [5] was inactive.
